Assay outcomes (PubChem BioAssay)
Sampled rows, rich in hits. Any-hit rate of the full collection: about 4.8%.
hcDAF12 agonist: H. contortus DAF-12 activation, primary screen | activation, % at 6.8 µM | AID 652067 | HEK293 hcDAF-12 lit1-tk-luc reporter, luminescence; 0% DMSO, 100% Δ7-dafachronic acid | 370,000 compounds, 1.4% hits;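 active = activation above the mean of all tested compounds plus 3 SD, cut at about 5.5% in these data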;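 also: 100% = response to 3 µM Δ7-dafachronic acid high control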
hgDAF-12 ag: agonists of H. glycines DAF-12 nuclear receptor; HEK293 GAL4-hgDAF12 UAS-luciferase reporter, agonist luminescence; normalized to butyrate control; activation, % at 6.8 µM; 370,000 compounds, 1.8% hits;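 active = activation above a cutoff set at the mean of all screened compounds plus 3 SD, cut at about 10% in these data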;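 also: 0% = DMSO wells and 100% = sodium butyrate wells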
SMARCA2 act: increases SMARCA2 function in MMTV reporter cells; activation, % at 9.1 µM; MG213 cells, MMTV-luciferase reporter, dexamethasone, overnight; 370,000 compounds, 1% hits; in the data active = activation above about 7.8%;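 also: 0% = vehicle wells and 100% = reference activator wells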
DAX1 inh-1: blocks DAX1 repression of SF-1 activated StAR promoter; HEK293T StAR-luciferase reporter, SF-1/DAX-1 repression relief; inhibition, % at 6.8 µM; 370,000 compounds, 1.1% hits; AID 652010;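 active = inhibition above the mean over all tested compounds plus 3 SD, cut at about 3.6% in these data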;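 also: 0% = DAX-1 cells with DMSO and 100% = cells lacking DAX-1 with DMSO; higher inhibition means more luminescence from relief of DAX-1 repression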
DAX1 inh-2: NR0B1 (DAX1) inhibition; AID 504766; inhibition, % at 6.75 µM; P51843; 340,000 compounds, 0.99% hits; HEK293 Gal4-DAX1 luciferase reporter, luminescence;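 active = inhibition above the mean over all tested compounds plus 3 SD, cut at about 4.2% in these data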;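 also: 0% = DAX1-transfected cells with DMSO and 100% = empty-vector control cells with DMSO; inhibition shows as a rise in luminescence from relieved DAX1 repression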
Target sequence (P51843 207-470 limits assumed): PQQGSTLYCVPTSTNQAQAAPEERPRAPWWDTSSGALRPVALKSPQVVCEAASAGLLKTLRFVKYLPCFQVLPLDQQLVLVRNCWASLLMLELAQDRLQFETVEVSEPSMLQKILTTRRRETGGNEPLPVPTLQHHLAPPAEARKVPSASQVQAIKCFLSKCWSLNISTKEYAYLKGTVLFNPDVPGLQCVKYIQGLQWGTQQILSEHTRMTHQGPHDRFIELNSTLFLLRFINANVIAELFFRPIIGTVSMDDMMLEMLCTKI
ssDAF-12 act: S. stercoralis DAF-12 activation, primary screen; HEK293 ssDAF-12/GRIP1 lit1-tk-luc reporter, luminescence; % of 3 µM dafachronic acid response; activation, % at 6.8 µM; 370,000 compounds, 1% hits; AID 652126;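 active = activation above the mean over all tested compounds plus 3 SD, cut at about 0.9% in these data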;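 also: 0% = DMSO-only wells and 100% = 3 µM delta7-dafachronic acid wells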
Active calls of the source: *.

Results for Clc1ccc(-c2nc3ccccc3nc2-c2ccccc2)cc1 ?
hcDAF12 agonist: 6.1*; hgDAF-12 ag: -4; SMARCA2 act: -1; DAX1 inh-1: 0; DAX1 inh-2: 0; ssDAF-12 act: -1

How did C=CCn1c(C)cc(C(=O)COC(=O)c2ccc(N)c([N+](=O)[O-])c2)c1C do in these assays?
hcDAF12 agonist: 5; hgDAF-12 ag: 12*; SMARCA2 act: 4; DAX1 inh-1: 2; DAX1 inh-2: 3; ssDAF-12 act: 0

Results for COc1ccc(-c2cc3c(=O)n(CC(=O)NCCCN4CCC(N5CCCCC5)CC4)ncn3n2)cc1 ?
hcDAF12 agonist: 4; hgDAF-12 ag: 10; SMARCA2 act: 5; DAX1 inh-1: -14; DAX1 inh-2: 2; ssDAF-12 act: 0

How did CC(C)(C)NC(=O)C(c1cccnc1)N(C(=O)c1ccc(Cl)nc1)C1CCCC1 (stereo not drawn) do in these assays?
hcDAF12 agonist: -1; hgDAF-12 ag: 0; SMARCA2 act: -1; DAX1 inh-1: 0; DAX1 inh-2: 0; ssDAF-12 act: -1

Results for CCCCCC1C(=O)CCC1CC(=O)OC (stereo not drawn) ?
hcDAF12 agonist: 0; hgDAF-12 ag: 2; SMARCA2 act: -1; DAX1 inh-1: -1; DAX1 inh-2: 4.4*; ssDAF-12 act: -1

Results for O=[N+]([O-])c1ccc(S(=O)(=O)Nc2nnc(C3CCCCC3)s2)cc1 ?
hcDAF12 agonist: 2; hgDAF-12 ag: -1; SMARCA2 act: 3; DAX1 inh-1: 0; DAX1 inh-2: 1; ssDAF-12 act: -1

What do the screens show for `Cc1cc(OCC(=O)NC(C)C)ccc1Cl`?
hcDAF12 agonist: -2; hgDAF-12 ag: -2; SMARCA2 act: -3; DAX1 inh-1: 1; DAX1 inh-2: 0; ssDAF-12 act: -1

What do the screens show for `Cc1ccc(-c2nn(-c3ccccc3)cc2/C=C2\SC(=S)N(CC(=O)O)C2=O)cc1`?
hcDAF12 agonist: -1; hgDAF-12 ag: -2; SMARCA2 act: -3; DAX1 inh-1: 0; DAX1 inh-2: 0; ssDAF-12 act: 1.6*

What do the screens show for `COc1cccc(/C=C/C(=O)OCC(=O)N2CCCC2)c1OC`?
hcDAF12 agonist: 0; hgDAF-12 ag: 3; SMARCA2 act: -1; DAX1 inh-1: 4.4*; DAX1 inh-2: 1; ssDAF-12 act: -1

How did CCCc1cc(C(=O)Cc2nc3ccccc3s2)c(O)cc1O do in these assays?
hcDAF12 agonist: 5.7*; hgDAF-12 ag: 5; SMARCA2 act: 1; DAX1 inh-1: 1; DAX1 inh-2: 1; ssDAF-12 act: 0.9*

How did C[C@H](CO)N1C[C@H](C)[C@@H](CN(C)C(=O)Nc2ccc3c(c2)OCO3)Oc2ccc(NC(=O)NC3CCCCC3)cc2C1=O do in these assays?
hcDAF12 agonist: 0; hgDAF-12 ag: 1; SMARCA2 act: 0; DAX1 inh-1: 0; DAX1 inh-2: -1; ssDAF-12 act: -2

What do the screens show for `O=C(Oc1ccccc1N1C(=O)C2CC=CCC2C1=O)c1ccc(Br)cc1` (stereo not drawn)?
hcDAF12 agonist: 1; hgDAF-12 ag: 0; SMARCA2 act: -2; DAX1 inh-1: 1; DAX1 inh-2: 0; ssDAF-12 act: 1.2*

What do the screens show for `Cc1ccc(S(=O)(=O)NCc2ccccc2)cc1C(=O)NC(C)c1ccc(S(N)(=O)=O)cc1` (stereo not drawn)?
hcDAF12 agonist: 0; hgDAF-12 ag: 2; SMARCA2 act: -2; DAX1 inh-1: 1; DAX1 inh-2: 0; ssDAF-12 act: -1

How did C/C(=N\NC(=O)c1ccc(CN2CCOCC2)cc1)c1ccc(NC(=O)c2ccccc2)cc1 do in these assays?
hcDAF12 agonist: 5; hgDAF-12 ag: 11*; SMARCA2 act: 2; DAX1 inh-1: 3; DAX1 inh-2: 0; ssDAF-12 act: -1

How did Cc1nc(SC(C)C(=O)NCC2CCCO2)c2cc(-c3ccccc3)sc2n1 (stereo not drawn) do in these assays?
hcDAF12 agonist: -3; hgDAF-12 ag: -6; SMARCA2 act: 0; DAX1 inh-1: -5; DAX1 inh-2: -3; ssDAF-12 act: -2

What do the screens show for `N/C(=N\OC(=O)c1cccc(Cl)c1)c1cccnc1`?
hcDAF12 agonist: 5; hgDAF-12 ag: 11*; SMARCA2 act: 4; DAX1 inh-1: 1; DAX1 inh-2: 2; ssDAF-12 act: 0

Results for Cc1cc(Cl)cc(C)c1OCC(=O)N1CCN(c2ncccn2)CC1 ?
hcDAF12 agonist: -2; hgDAF-12 ag: -2; SMARCA2 act: 0; DAX1 inh-1: 2; DAX1 inh-2: 0; ssDAF-12 act: -1

What do the screens show for `Brc1ccccc1OCCCn1cnc2ccccc21`?
hcDAF12 agonist: 5; hgDAF-12 ag: 11*; SMARCA2 act: 4; DAX1 inh-1: 2; DAX1 inh-2: 3; ssDAF-12 act: 0

What do the screens show for `CCc1ccc(Nc2nnc(SCC(=O)Nc3sccc3C(N)=O)s2)cc1`?
hcDAF12 agonist: 2; hgDAF-12 ag: 8; SMARCA2 act: 1; DAX1 inh-1: 0; DAX1 inh-2: -1; ssDAF-12 act: -1

How did O=C(NCc1cccnc1)c1ccc(-c2cc3ccccc3oc2=O)cc1 do in these assays?
hcDAF12 agonist: -2; hgDAF-12 ag: -4; SMARCA2 act: 1; DAX1 inh-1: -2; DAX1 inh-2: -4; ssDAF-12 act: -2

Results for O=C(Nc1ccc(Nc2ccccc2)cc1)c1ccc(Cl)cc1 ?
hcDAF12 agonist: -2; hgDAF-12 ag: -4; SMARCA2 act: -4; DAX1 inh-1: 0; DAX1 inh-2: 0; ssDAF-12 act: -2

How did CCOCCCNC(=O)CSc1nc2nc(C)c(Cc3ccccc3)c(C)n2n1 do in these assays?
hcDAF12 agonist: -2; hgDAF-12 ag: -4; SMARCA2 act: -3; DAX1 inh-1: 0; DAX1 inh-2: 2; ssDAF-12 act: -1

How did Cc1ccc2ccccc2c1C(O)c1ncc(-c2ccccc2F)[nH]1 (stereo not drawn) do in these assays?
hcDAF12 agonist: -1; hgDAF-12 ag: 2; SMARCA2 act: -2; DAX1 inh-1: -1; ssDAF-12 act: -1

How did O=C(/C=C(\Nc1ccc(F)cc1)c1ccccc1)c1ccccc1 do in these assays?
hcDAF12 agonist: 0; hgDAF-12 ag: 11*; SMARCA2 act: 3; DAX1 inh-1: 1; ssDAF-12 act: -1

How did COc1cc(/C=N/N(c2ccccc2)c2ccccc2)ccc1O do in these assays?
hcDAF12 agonist: 0; hgDAF-12 ag: 1; SMARCA2 act: -1; DAX1 inh-1: 0; DAX1 inh-2: 1; ssDAF-12 act: 0

How did Cc1cc(C(=O)NNC(=O)c2ccc(Cl)cc2Cl)c(C)o1 do in these assays?
hcDAF12 agonist: -1; hgDAF-12 ag: -1; SMARCA2 act: -1; DAX1 inh-1: 1; DAX1 inh-2: 1; ssDAF-12 act: 0

What do the screens show for `O=C(NCN1C(=O)C2C3C=CC(C3)C2C1=O)Nc1ccccn1` (stereo not drawn)?
hcDAF12 agonist: -1; hgDAF-12 ag: 1; SMARCA2 act: -1; DAX1 inh-1: 0; DAX1 inh-2: 0; ssDAF-12 act: -1

Results for O=C(COC(=O)c1cc(Cl)nc(Cl)c1)NCCc1ccc(F)cc1 ?
hcDAF12 agonist: 6; hgDAF-12 ag: 3; SMARCA2 act: -4; DAX1 inh-1: -2; DAX1 inh-2: 0; ssDAF-12 act: 1.6*
